# An excerpt weighted towards active compounds, which were near 19% of everything screened.
# HT1080 IDH1KD tx = toxicity to HT-1080 IDH1 knockdown cells (counter line) | HT-1080 IDH1 knockdown viability, ATP luminescence, 48 h | Potency, µM (doses to about 46.1 µM), for the others: at the highest dose activity, negative = toxicity, hits mostly cytotoxic | 2% of 360,000 active | AID 686971;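 also: potency is read from the fitted curve at half-maximal effect; 0% = DMSO wells and -100% = cell-free medium wells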
#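 CellTiter-Glo luminescence after 48 h compound exposure at 37 degrees C of IDH1-knockdown HT-1080 cells in 5% FBS RPMI. %Activity scaled between DMSO wells and cell-free media wells, with curves fitted and assigned curve classes.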
# HT1080NT lethal = kills 2HG-producing HT-1080-NT fibrosarcoma cells. HT-1080-NT fibrosarcoma viability, CellTiter-Glo ATP luminescence, 48 h. 1.6% of 360,000 active. Potency, µM (top dose mostly 46.1 µM), for the others: top-dose activity, negative = less viability, hits mostly cytotoxic;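 also: NT is the 2HG producing partner of a matched IDH1 knockdown line; potency is read from the fitted curve at half-maximal effect; 0% = DMSO-treated cells and -100% = media-only wells without cells; nearly all actives have a fitted effect of over 55% in size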
#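 Luminescent CellTiter-Glo readout after 48 hours of compound exposure at 37 degrees C defined viability of HT-1080-NT cells. Activity was normalized to DMSO wells and cell-free media wells; concentration-response curves were fitted and assigned curve classes.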
# TDP1 cell CPT = DT40-hTDP1 cell growth loss with CPT; chicken DT40 Tdp1-/-;hTDP1 cells + 20 nM CPT, ATP luminescence, 48 h; Potency, µM (highest dose often 46.2 µM), inactives show at the top dose activity change, negative = growth inhibition, most hits filed as inhibitors; 12% of 420,000 active; AID 686979; also: potency is read from the fitted curve at half-maximal effect; nearly all actives have a fitted effect of over 55% in size
#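 Cell growth measured by CellTiter-Glo luminescence after a minimum 48 h, 37 C compound exposure with 20 nM CPT in Tdp1-knockout DT40 cells stably expressing hTDP1, seeded 400/well; qHTS titration format.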
# TDP1 cell noCPT = qHTS for Inhibitors of human tyrosyl-DNA phosphodiesterase 1 (TDP1): qHTS in cells in absence of CPT | DT40 Tdp1-/- hTDP1 cells, no CPT, ATP luminescence, 48 h | Potency, µM (highest dose often 46.2 µM), for the others: top-dose activity change, negative = growth inhibition, most hits filed as inhibitors | 15% of 420,000 active | AID 686978, 2013; also: potency is read from the fitted curve at half-maximal effect; nearly all actives have a fitted effect of over 55% in size
#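 Luminescent ATP content (CellTiter-Glo) served as the growth readout. Knockout chicken DT40 cells expressing human TDP1 were exposed to compounds without camptothecin for a minimum 48 hr at 37 °C.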
# IL1B secr inh = inhibitors of inflammasome signaling (IL-1 beta secretion) | AID 743279 | 4.7% of 360,000 active | THP-1 LPS/ATP IL-1B secretion, AlphaLISA, 16 h; hits give low values | activity change, % at 57.5 µM; in the data active = activity change below about -50%; inconclusive = mostly about -30% to -49%
#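 Secreted IL-1B measured by AlphaLISA bead assay after 16 h compound exposure of THP-1 cells; compounds (final up to 57.5 uM) added 1 h before LPS (250 ng/mL) and ATP (1.25 mM) stimulation; lower signal means less secretion.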
# Starred values were filed as active, the others as inactive; ? = inconclusive; . = not tested or not shown; [ ] = another dose, or the depositor's remark. Unless noted, calls follow the shape of the dose curve; as a rule, active = well fitted curve in the direction sought with a large enough effect; inconclusive = small, poorly fitted or top-dose-only effect, or another doubt; inactive = no such curve, though single readings can be large; an effect the other way counts as inactive or inconclusive. Unless noted, % is scaled to controls: 0 for no effect and ±100 for the full control effect.
SMILES,HT1080 IDH1KD tx,HT1080NT lethal,TDP1 cell CPT,TDP1 cell noCPT,IL1B secr inh
CC(C)NC(=O)N1CC[C@@]2(CCCN(C(=O)c3csnn3)C2)C1,.,.,6.1%,0.3%,.
NS(=O)(=O)c1ccc(N2N=C(c3ccccc3)CC2c2cccc(Cl)c2)cc1 (configuration not stated),?,?,-27.6%,-22.5%,-70.2*
O=C(Nc1ccc2oc(-c3cccnc3)nc2c1)c1ccc([N+](=O)[O-])o1,?,?,6.51µM*,8.2µM*,.
COc1ccc(-n2cc(C(=O)NCc3ccccc3Cl)c3ccccc3c2=O)cc1,.,.,-15.4%,0.6%,.
CC1CCN(C(=O)CCNS(=O)(=O)c2ccccc2)CC1,4.2%,14.9%,14.2%,1.9%,6.5
COc1ccc2c(c1)C(=O)CCC2c1ccccc1 (configuration not stated),-6.1%,-0.8%,2.1%,?,28.7
COc1ccc(OCc2cc(C(=O)N(C)CCC3CCOCC3)no2)c(Cl)c1,-5.4%,3.9%,?,?,0.2
CCn1c2ccccc2c2cc(/C=N/NC(=O)c3cc(O)cc(O)c3)ccc21,?,?,-21.9%,?,-105.9*
CC(=O)Nc1ccc(NC(=O)CCC(=O)OCC(=O)c2ccc(F)cc2)cc1,-6.1%,-5.5%,-12.8%,2.9%,-13.0
CSc1nc(Nc2ccc(Cl)cc2)c(C#N)c(=O)[nH]1,-7.3%,-3.7%,0.6%,17.2%,17.4
Cc1ccc(CNC(=O)C(=O)NCC2OCCN2S(=O)(=O)c2ccc(Cl)cc2)cc1 (configuration not stated),-26.3%,-10.6%,?,?,1.1
CCOC(=O)/C=C/c1ccccc1S(=O)(=O)NC(C)(C)C,-0.8%,0.1%,?,-23.7%,24.7
O=C(Nc1ccc(N2CCOCC2)cc1)c1ccc(Cl)c(S(=O)(=O)N2CCCC2)c1,?,-7.7%,?,20.6µM*,35.1
CON(C)C(=O)CC(CN(Cc1ccccc1)C(=O)OC(C)(C)C)c1ccc(Cl)cc1 (configuration not stated),-26.3%,-24.2%,23.1µM*,?,-61.5*
Cc1cc(C)nc(NN2C(=O)C=CC2=O)n1,18.9%,12.8%,?,?,-2.6
CCN(c1ccccc1)C(CNS(=O)(=O)c1ccccc1)c1ccccc1 (configuration not stated),.,.,18.4µM*,?,.
O=C(CSc1ccccc1)Nc1nccs1,18.1%,25.3%,26.3%,-15.2%,10.7
COc1ccc(NCC(O)COc2ccc(C(C)(C)C)cc2)cc1 (configuration not stated),?,?,?,?,-65.3*
Cc1cc2c3c(c1)C1(C(=O)N3C(C)(C)CC2C)C(C#N)=C(N)Oc2cc(O)ccc21 (configuration not stated),?,?,-13.4%,25.1µM*,-25.1
Cc1ccc(C(=O)NC(=S)Nc2ccc(NC(=O)c3cccs3)cc2)cc1[N+](=O)[O-],20.6µM*,?,8.2µM*,3.66µM*,11.7
CCn1c(SCC(=O)Nc2oc(-c3ccccc3)c(-c3ccccc3)c2C#N)nnc1-c1ccncc1,0.1%,-0.6%,13µM*,?,4.0
O=C(O)CSc1nnc(COc2ccc(Br)cc2)n1-c1ccccc1,-2.6%,-2.9%,-1.1%,-1.7%,-5.8
COc1cc(/C=N/NC(=O)C(=O)NCc2ccco2)cc(Cl)c1O,3.6%,11.9%,11.6%,8.8%,14.1
O=C(N/N=C/c1cccc2nccnc12)c1ccccc1O,-22.3%,?,5.8µM*,3.26µM*,247.7
Cc1cc(N)n(-c2ncnc3scc(-c4ccc(Cl)cc4)c23)n1,3.6%,0.9%,-0.7%,-20.7%,32.2
SMILES,HT1080 IDH1KD tx,HT1080NT lethal,TDP1 cell CPT,TDP1 cell noCPT,IL1B secr inh
Cc1ccc(CNc2nc(CN3CCSCC3)nc3ccccc23)o1,.,.,1.3%[9.04 µM],?,.
Fc1ccc(N2CCN(c3ncnc4c3nc3n4CCCC3)CC2)cc1,.,.,-29.0%,?,.
CCOC(=O)c1sc(=S)n(-c2ccccc2Cl)c1SC,-8.5%,-17.5%,?,?,-67.4*
Cc1nc(-c2ccccc2)nc(-c2ccccc2)n1,-0.9%,2.5%,-25.8%,-23.3%,7.0
Cc1ccc(NC(=O)Cn2cc(S(=O)(=O)N3CCCC3)c(S(=O)(=O)N3CCCC3)c2)c(C)c1,.,.,1.9%,0.4%,.
CCN1CCN(c2nc(N)c([N+](=O)[O-])c(Nc3ccc(C)c(C)c3)n2)CC1,10.5%,11.7%,?,16.4µM*,11.2
Nc1nnnn1/N=C/c1ccccc1C(F)(F)F,10.1%,12.5%,11.6µM*,18.4µM*,0.0
Cc1cccc(-c2ccc3c(c2)C2CC3CCN2C(=O)OCc2ccccc2)c1 (configuration not stated),6.4%,11.6%,?,?,3.0
CC(C)(C)C(=O)c1cn(CC(=O)NCc2ccc3c(c2)OCO3)c2ccccc12,-16.9%,-13.2%,?,23.1µM*,-20.6
CCOC(=O)C1=CN(CC2CCCCC2)CCC1=O,4.5%,2.6%,3.5%,-15.2%,-11.0
CC(=NNC(=S)N1CCCCC1)c1ccccn1,?,-19.6%,0.0259µM*,0.0082µM*,-73.7*
Cc1ccc(-n2nc(C(=O)N3CCN(C)CC3)c3c4ccccc4n(C)c3c2=O)cc1,0.1%,10.5%,-20.0%,-29.3%,74.1
CC1(C)Cc2ccccc2C(NNC(=O)c2ccccc2)=N1,20.6%,26.6%,-4.1%,-21.8%,-11.3
CCCCNC(=O)CCCn1c(=O)c2ccccc2n(Cc2c(C)cc(C)cc2C)c1=O,.,.,0.8%,-4.4%,.
O=C(CC1NCCc2ccccc21)Nc1ccc(Cl)cc1 (configuration not stated),?,?,?,?,-22.4
COCCN(CCOC)S(=O)(=O)c1ccc(C(=O)Nc2sc3c(c2C(N)=O)CCCCC3)cc1,-1.9%,-1.4%,-28.4%,?,-5.4
COc1cccc(Nc2nc(N)c([N+](=O)[O-])c(N3CCOCC3)n2)c1,4.8%,10.1%,?,23.1µM*,15.6
OC[C@@H]1CN(Cc2ccco2)C[C@H](n2cnc3c(N4CCN(c5ccccc5)CC4)ncnc32)O1,-9.4%,-10.3%,23.1µM*,23.1µM*,9.2
C(=N\Nc1nc2ccccc2[nH]1)/c1cccc2cccnc12,?,?,2.59µM*,2.91µM*,217.0
O=C(COC(=O)c1cccc(Cl)c1)Nc1cc(Cl)ccc1Oc1ccccc1,3.7%,9.1%,?,?,-2.7
CCOC(=O)c1cc(=O)n2nc(-c3ccccc3F)nc2s1,1.2%,17.7%,?,23.1µM*,-24.0
CS(=O)(=O)c1ccccc1C(=O)Nc1ccc(-c2nc3ccccc3o2)cc1,-1.6%,1.1%,?,23.1µM*,31.4

# Bioassay records from PubChem BioAssay.
